According to PubChem BioAssay (NCI):
This is part of a sample that, as a whole, favours compounds with a hit. Of some 83,000 tested, about 20% had one in any assay.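 Method: cells in 96-well plates; compound added at one concentration; 48 h incubation; percent growth measured; values under 10 scored active.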 Active and inactive are the calls of the source.

Legend:
Assay in all cases: NCI-60 one-dose screen, 48 h (100 = growth as untreated, 0 = no growth, -100 = all killed)
Conditions in all cases: 10 µM unless noted
T-47D breast = tested on: T-47D breast
BT-549 breast = tested on: BT-549 breast
MDA-MB-435 melanoma = tested on: MDA-MB-435 melanoma
SW-620 colon = tested on: SW-620 colon
MCF7 breast = tested on: MCF7 breast
HCT-116 colon = tested on: HCT-116 colon
HCC-2998 colon = tested on: HCC-2998 colon
KM12 colon = tested on: KM12 colon

Measured: growth

O=C(O)CSCC(=O)Nc1cc(C(F)(F)F)ccc1Cl
inactive: T-47D breast 102% | BT-549 breast 114% | MDA-MB-435 melanoma 111% | SW-620 colon 125% | MCF7 breast 102% | HCT-116 colon 107% | HCC-2998 colon 118% | KM12 colon 105%

Nc1ccn(C2OC(CO)C(O)C2F)c(=O)n1 (stereo not drawn)
inactive: T-47D breast 94.1% | BT-549 breast 93.9% | MDA-MB-435 melanoma 78.4% | SW-620 colon 67.7% | MCF7 breast 46.7% | HCT-116 colon 49.2% | HCC-2998 colon 49.7% | KM12 colon 89.6%

COc1ccc(C)cc1NC(=O)SC(C)C
inactive: T-47D breast 89.7% [100 µM] | BT-549 breast 101% [100 µM] | MDA-MB-435 melanoma 101% [100 µM] | SW-620 colon 99.8% [100 µM] | MCF7 breast 87% [100 µM] | HCT-116 colon 104% [100 µM] | HCC-2998 colon 98.5% [100 µM] | KM12 colon 101% [100 µM]

O=C(O)c1c[nH]c2ccccc2c1=O
inactive: T-47D breast 89.5% | BT-549 breast 101% | MDA-MB-435 melanoma 107% | SW-620 colon 108% | MCF7 breast 93.9% | HCT-116 colon 95% | HCC-2998 colon 102% | KM12 colon 100%

Cc1cc2c(C(C)C)c(O)c(O)c(C=Nc3ccccc3[N+](=O)[O-])c2c(O)c1-c1c(C)cc2c(C(C)C)c(O)c(O)c(C=Nc3ccccc3[N+](=O)[O-])c2c1O
inactive: T-47D breast 83.1% | BT-549 breast 94% | MDA-MB-435 melanoma 109% | SW-620 colon 96.3% | MCF7 breast 91.2% | HCT-116 colon 73.7% | HCC-2998 colon 79.5% | KM12 colon 47.7%

CC(c1ccccc1)N(C)C (stereo not drawn)
inactive: T-47D breast 112% | BT-549 breast 101% | MDA-MB-435 melanoma 119% | SW-620 colon 117% | MCF7 breast 99.5% | HCT-116 colon 93.8% | HCC-2998 colon 113% | KM12 colon 101%

C[n+]1cc2cc3c(cc2c2ccccc21)OCO3
inactive: T-47D breast 39.8% | BT-549 breast 20% | MDA-MB-435 melanoma 64.9% | SW-620 colon 56.5% | MCF7 breast 24.5% | HCT-116 colon 40.3% | HCC-2998 colon 54.7% | KM12 colon 12.9%

CCC1CCC(C)NC1 (stereo not drawn)
inactive: T-47D breast 106% | BT-549 breast 101% | MDA-MB-435 melanoma 104% | SW-620 colon 96.9% | MCF7 breast 95% | HCT-116 colon 98.8% | HCC-2998 colon 106% | KM12 colon 97.6%

Clc1cccc(Cl)c1CSc1nc2ccccc2n2cccc12
inactive: T-47D breast 25.1% | BT-549 breast 98.7% | MDA-MB-435 melanoma 66.8% | SW-620 colon 97% | MCF7 breast 17% | HCT-116 colon 86.9% | HCC-2998 colon 109% | KM12 colon 84.4%

O=Cc1ccc(O)c(O)c1
inactive: T-47D breast 83.2% | BT-549 breast 101% | MDA-MB-435 melanoma 102% | SW-620 colon 113% | MCF7 breast 96.5% | HCT-116 colon 98.5% | HCC-2998 colon 93.3% | KM12 colon 91.2%

Cc1ccc(C(C)C)c(OCC(=O)O)c1
inactive: T-47D breast 117% | BT-549 breast 112% | MDA-MB-435 melanoma 108% | SW-620 colon 96% | MCF7 breast 100% | HCT-116 colon 105% | HCC-2998 colon 106% | KM12 colon 108%

OCc1cccnc1
inactive: T-47D breast 106% | BT-549 breast 106% | MDA-MB-435 melanoma 97.2% | SW-620 colon 102% | MCF7 breast 94% | HCT-116 colon 107% | HCC-2998 colon 107% | KM12 colon 105%

OC1Cc2ccccc2C1
inactive: T-47D breast 102% | BT-549 breast 97.4% | MDA-MB-435 melanoma 102% | SW-620 colon 96.7% | MCF7 breast 86.2% | HCT-116 colon 97.9% | HCC-2998 colon 94.8% | KM12 colon 98.5%

O=Cc1ccc(F)cc1
inactive: T-47D breast 94.6% | BT-549 breast 100% | MDA-MB-435 melanoma 97.9% | SW-620 colon 92.8% | MCF7 breast 92.6% | HCT-116 colon 101% | HCC-2998 colon 104% | KM12 colon 109%

COC1(OC)C2(Cl)C(Cl)=C(Cl)C1(Cl)C1COCC12 (stereo not drawn)
inactive: T-47D breast 96.2% | BT-549 breast 105% | MDA-MB-435 melanoma 99% | SW-620 colon 85.8% | MCF7 breast 101% | HCT-116 colon 91.5% | HCC-2998 colon 105% | KM12 colon 111%

O=S(=O)(c1ccc(NC(=S)NCc2cccnc2)cc1)N1CCCCC1
inactive: T-47D breast 32.9% | BT-549 breast 73.4% | MDA-MB-435 melanoma 36.2% | SW-620 colon 32.7% | MCF7 breast 54.7% | HCT-116 colon 26.2% | HCC-2998 colon 71.6% | KM12 colon 51.7%

CCCC(=O)c1cccs1
inactive: T-47D breast 86.6% | BT-549 breast 101% | MDA-MB-435 melanoma 104% | SW-620 colon 101% | MCF7 breast 94.3% | HCT-116 colon 100% | HCC-2998 colon 99.8% | KM12 colon 105%

O=C(NCCc1ccccc1)/C(=C\c1ccc(Cl)cc1Cl)NC(=O)c1ccccc1
inactive: T-47D breast 98.1% | BT-549 breast 104% | MDA-MB-435 melanoma 96.6% | SW-620 colon 95.7% | MCF7 breast 91.9% | HCT-116 colon 99.7% | HCC-2998 colon 113% | KM12 colon 93.4%

S=c1nc(-c2ccccn2)c(-c2ccccn2)n[nH]1
inactive: T-47D breast 93.9% | BT-549 breast 101% | MDA-MB-435 melanoma 110% | SW-620 colon 106% | MCF7 breast 96.9% | HCT-116 colon 100% | HCC-2998 colon 99.5% | KM12 colon 97.4%

C#CC(O)c1ccccc1 (stereo not drawn)
inactive: T-47D breast 99.9% | BT-549 breast 106% | MDA-MB-435 melanoma 108% | SW-620 colon 102% | MCF7 breast 99.1% | HCT-116 colon 102% | HCC-2998 colon 125% | KM12 colon 107%

COc1ccc2c(Cl)cc(NC(=O)Nc3c(C)cccc3C)nc2c1
inactive: T-47D breast 62.2% | BT-549 breast 93.8% | MDA-MB-435 melanoma 83% | SW-620 colon 85.3% | MCF7 breast 75.7% | HCT-116 colon 63.8% | HCC-2998 colon 95.3% | KM12 colon 88.8%

COc1ccc(C2CCCCC2=O)cc1 (stereo not drawn)
inactive: T-47D breast 100% | BT-549 breast 111% | MDA-MB-435 melanoma 103% | SW-620 colon 104% | MCF7 breast 103% | HCT-116 colon 106% | HCC-2998 colon 107% | KM12 colon 112%

S=C=Nc1ccc2ccccc2c1
inactive: T-47D breast 108% | BT-549 breast 96.2% | MDA-MB-435 melanoma 101% | SW-620 colon 105% | MCF7 breast 101% | HCT-116 colon 103% | HCC-2998 colon 95.7% | KM12 colon 104%

CCCc1cccc(CCC)c1NC(=O)Nc1cc(Cl)cc(Cl)c1
inactive: T-47D breast 82.3% | BT-549 breast 86.6% | MDA-MB-435 melanoma 104% | SW-620 colon 123% | MCF7 breast 99.1% | HCT-116 colon 91.2% | HCC-2998 colon 116% | KM12 colon 101%

NCCCN1CCCC1=O
inactive: T-47D breast 115% | BT-549 breast 110% | MDA-MB-435 melanoma 124% | SW-620 colon 108% | MCF7 breast 104% | HCT-116 colon 107% | HCC-2998 colon 100% | KM12 colon 104%

CC(C)(CC(=O)O)CC(=O)O
inactive: T-47D breast 119% | BT-549 breast 98.6% | MDA-MB-435 melanoma 99.7% | SW-620 colon 103% | MCF7 breast 103% | HCT-116 colon 103% | HCC-2998 colon 99.8% | KM12 colon 100%

CC(=O)c1cccs1
inactive: T-47D breast 90% | BT-549 breast 97% | MDA-MB-435 melanoma 109% | SW-620 colon 108% | MCF7 breast 94.6% | HCT-116 colon 97.4% | HCC-2998 colon 98.4% | KM12 colon 102%

O=S(=O)(O)C(C(I)I)S(=O)(=O)O
inactive: T-47D breast 118% | BT-549 breast 118% | MDA-MB-435 melanoma 104% | SW-620 colon 105% | MCF7 breast 98.9% | HCT-116 colon 107% | HCC-2998 colon 101% | KM12 colon 103%

Cc1ccc(C)c(CCO)c1
inactive: T-47D breast 103% | BT-549 breast 94.3% | MDA-MB-435 melanoma 107% | SW-620 colon 98.3% | MCF7 breast 112% | HCT-116 colon 107% | HCC-2998 colon 103% | KM12 colon 101%

CCN(CC)CCCC(C)NC(=S)N/N=C(\C)c1ccccn1 (stereo not drawn)
inactive: T-47D breast 56.7% | BT-549 breast 65.5% | MDA-MB-435 melanoma 54.8% | SW-620 colon 47.5% | MCF7 breast 25.7% | HCT-116 colon 23.9% | HCC-2998 colon 56.8% | KM12 colon 36.4%

Cc1cc(C(=O)NN)c(C#N)c(=O)[nH]1
inactive: T-47D breast 96.3% | BT-549 breast 109% | MDA-MB-435 melanoma 119% | SW-620 colon 102% | MCF7 breast 93% | HCT-116 colon 100% | HCC-2998 colon 112% | KM12 colon 122%

CC(C)NC(=O)OCc1c(COC(=O)NC(C)C)c(-c2ccc(Cl)cc2)n2c1CCC2
inactive: T-47D breast 36.3% | BT-549 breast 27% | MDA-MB-435 melanoma 66.7% | SW-620 colon 46.6% | MCF7 breast 41.2% | HCT-116 colon 49.9% | HCC-2998 colon 87% | KM12 colon 100%

CCCCCC/C=C\CCCCCCCCCc1cc(O)cc(OC)c1O
inactive: MDA-MB-435 melanoma 13.3% | SW-620 colon 14.9% | HCC-2998 colon 35.7% | KM12 colon 12.5%
active: T-47D breast -61.8% | BT-549 breast 3.38% | MCF7 breast 6.81% | HCT-116 colon 5.45%

CCCC(=O)CC(=O)c1ccccc1
inactive: T-47D breast 96.1% | BT-549 breast 101% | MDA-MB-435 melanoma 110% | SW-620 colon 105% | MCF7 breast 97.2% | HCT-116 colon 94.8% | HCC-2998 colon 99.1% | KM12 colon 102%

CC(C)(C)CC1(C)NC(=O)NC1=O (stereo not drawn)
inactive: T-47D breast 108% | BT-549 breast 119% | MDA-MB-435 melanoma 114% | SW-620 colon 103% | MCF7 breast 100% | HCT-116 colon 101% | HCC-2998 colon 113% | KM12 colon 106%

CCCCN(C(=O)CC)c1ccccc1
inactive: T-47D breast 110% | BT-549 breast 104% | MDA-MB-435 melanoma 108% | SW-620 colon 98.7% | MCF7 breast 100% | HCT-116 colon 99.8% | HCC-2998 colon 112% | KM12 colon 102%
